# PubChem BioAssay (NCATS)
# Results filed as inconclusive are left out. Activity calls are given as the source filed them. Unless noted, calls come from the whole dose curve; as a rule, active = well fitted curve in the direction sought with a large enough effect; inconclusive = small, poorly fitted or top-dose-only effect, or another doubt; inactive = no such curve, though single readings can be large; an effect the other way counts as inactive or inconclusive.
# Columns and labels:
# [1] = Primary qHTS for inhibitors of nuclear receptor binding SET domain protein 2 (NSD2) in an isogenic RCH-ACV NSD2 p.E1099K mutant (9B) (AID 1645876); note: potency is the fitted concentration of half-maximal effect; nearly all actives have a fitted effect of over 70% in size
# [2] = Primary qHTS for inhibitors of nuclear receptor binding SET domain protein 2 (NSD2) in an RCH-ACV wild type WT cells (2C) (AID 1645877); note: potency is the fitted concentration of half-maximal effect; nearly all actives have a fitted effect of over 70% in size
# [3] = molecular target: Glutathione peroxidase 1 (Homo sapiens) (UniProt P07203); assay: Primary qHTS Assay for Inhibitors of Recombinant Selenoprotein Glutathione Peroxidase 1 (GPX1) (AID 1845191); note: nearly all actives have a fitted effect of over 65% in size
# Glutathione peroxidase 1 (Homo sapiens), sequence (P07203 whole entry, looked up): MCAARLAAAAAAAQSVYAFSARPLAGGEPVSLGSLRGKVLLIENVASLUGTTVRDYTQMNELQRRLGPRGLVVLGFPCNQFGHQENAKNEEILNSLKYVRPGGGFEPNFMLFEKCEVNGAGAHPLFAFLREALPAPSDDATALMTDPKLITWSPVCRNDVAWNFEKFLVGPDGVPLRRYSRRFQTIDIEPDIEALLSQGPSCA
# In short: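 10 nM GPX1 + cpd, 30 min RT; start w/ 1 mM GSH, 0.5 mM cumene hydroperoxide, 0.5 mM NADPH, 100 nM GR, 0.01% BSA; buffer 50 mM Tris-HCl pH 7.5, 2 mM EDTA, 150 mM NaCl; Fl 340/450, 0 & 15 min.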
# [4] = qHTS drug screen for cell cycle checkpoint inhibitors in PARPi-resistant BRCA-mutant ovarian cancer cell lines. (AID 1963452; calls by dose curve); conditions: PEO1/OlaR viability, CellTiter-Glo luminescence, 96 h, stronger effect = lower value
# In short: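 PEO1, PEO4 and PEO1/OlaR ovarian cancer cells, 600 per well, exposed 96 h at 37C to a dilution series. Viability read by CellTiter-Glo luminescence, normalized to DMSO and empty wells; activity summarized as Z-AUC.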
# [5] = molecular target: Lysosomal acid glucosylceramidase (Homo sapiens) (UniProt P04062); assay: Glucocerebrosidase-p2 (AID 348; in the data active = potency below about 10 µM; note: potency is the fitted concentration of half-maximal effect); conditions: purified GBA, blue fluorogenic substrate, 40 min
# Lysosomal acid glucosylceramidase (Homo sapiens), sequence (P04062 whole entry, looked up): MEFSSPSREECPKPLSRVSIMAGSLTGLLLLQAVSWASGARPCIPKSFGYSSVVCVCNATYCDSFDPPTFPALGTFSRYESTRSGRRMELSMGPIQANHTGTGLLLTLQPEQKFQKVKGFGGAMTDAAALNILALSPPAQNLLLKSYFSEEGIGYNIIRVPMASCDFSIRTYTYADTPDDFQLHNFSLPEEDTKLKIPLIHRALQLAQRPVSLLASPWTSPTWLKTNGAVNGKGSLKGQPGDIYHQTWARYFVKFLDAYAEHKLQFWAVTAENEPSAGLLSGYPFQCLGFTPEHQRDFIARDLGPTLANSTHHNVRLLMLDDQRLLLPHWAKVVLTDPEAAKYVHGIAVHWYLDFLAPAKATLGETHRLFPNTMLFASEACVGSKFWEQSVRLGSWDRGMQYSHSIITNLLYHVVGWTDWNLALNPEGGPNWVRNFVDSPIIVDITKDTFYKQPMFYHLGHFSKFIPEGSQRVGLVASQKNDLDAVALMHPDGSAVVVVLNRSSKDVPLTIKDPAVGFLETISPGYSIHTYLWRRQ
# In short: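 Compounds titrated from 0.6 nM upwards against 0.2 nM enzyme in pH 5.9 citric acid/KH2PO4, taurocholate, tween-20; blue fluorogenic substrate 80 uM, 40 min room temperature, stopped and read Ex 365/Em 440 for AC50.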
# [6] = AP1 Signaling Pathway (AID 357; active = well fitted curve in either direction with a large enough effect, not every such curve was filed as active;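 note: ME-180 reporter cells stimulated with EGF at its EC50 level; % is set by controls: 0 for no effect and ±100 for the full control effect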); conditions: ME-180 AP-1-bla reporter, EGF-induced, beta-lactamase ratio, 5 h; at 7.69 µM (top of the series) unless noted
# In short: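 In this screen, ME-180 cells in Opti-MEM with 0.5% dialyzed FBS received EC50 EGF and compound titrations for 5 h. AP-1 reporter beta-lactamase was detected via CCF4 ratio, giving AC50 for positive and negative modulators.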
# [7] = molecular target: Cytochrome P450 1A2 (Homo sapiens) (UniProt P05177); assay: p450-cyp1a2 (AID 410; calls by dose curve; note: potency is the fitted concentration of half-maximal effect)
# Cytochrome P450 1A2 (Homo sapiens), sequence (P05177 whole entry, looked up): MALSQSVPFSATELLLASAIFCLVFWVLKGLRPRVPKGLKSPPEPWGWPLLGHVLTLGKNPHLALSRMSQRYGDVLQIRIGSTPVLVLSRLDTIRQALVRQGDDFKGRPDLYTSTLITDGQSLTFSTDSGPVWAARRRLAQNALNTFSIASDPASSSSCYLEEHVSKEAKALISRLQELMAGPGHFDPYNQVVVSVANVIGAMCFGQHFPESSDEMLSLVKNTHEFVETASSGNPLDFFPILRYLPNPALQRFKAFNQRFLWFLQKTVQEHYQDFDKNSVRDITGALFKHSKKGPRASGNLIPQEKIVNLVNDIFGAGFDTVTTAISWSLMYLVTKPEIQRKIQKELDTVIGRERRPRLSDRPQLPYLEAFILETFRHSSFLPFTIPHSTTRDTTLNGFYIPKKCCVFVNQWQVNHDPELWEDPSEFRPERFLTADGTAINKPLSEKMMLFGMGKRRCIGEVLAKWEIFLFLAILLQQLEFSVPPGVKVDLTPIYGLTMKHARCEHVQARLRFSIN
# In short: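 Human CYP1A2 (20nM) demethylated Luciferin-ME at its Km (100uM) in 100mM KPO4. After 10 min compound preincubation, NADPH regeneration ran the reaction 60 min at room temperature. Luciferin was read by luminescence, normalized to 57 uM furafylline.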
# [8] = NFAT Signaling Pathway (AID 444; active = well fitted curve in either direction with a large enough effect, not every such curve was filed as active;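 note: carbachol stimulus at about its EC50 of 1 µM final; % is set by controls: 0 for no effect and ±100 for the full control effect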); conditions: Jurkat NFAT-bla M1, carbachol, beta-lactamase ratio, 5 h; at 7.69 µM (top of the series) unless noted
# In short: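 Read-out: CCF4 FRET ratio (460 nm/530 nm) after 1 h RT dye loading, used for %activity and AC50 from titration series. Cells: Jurkat NFAT-β-lactamase/M1 line, treated with compound plus 1 uM carbachol for 5 h, 37 °C.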
# [9] = Stat Signaling Pathway (AID 446; active = well fitted curve in either direction with a large enough effect, not every such curve was filed as active;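 note: ME-180 cervical cancer cells given 40 pM IL-6 alongside compound; SIE-controlled beta-lactamase reporter measured as 460/530 nm FRET emission ratio; % is set by controls: 0 for no effect and ±100 for the full control effect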); conditions: ME-180 SIE beta-lactamase reporter, IL-6 stimulated, 5 h; at 7.69 µM (top of the series) unless noted
# In short: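 ME-180 cells carrying a SIE-driven beta-lactamase reporter are stimulated with 40 pM IL-6 for 5 h at 37C in the presence of compound. The 460/530 nm FRET substrate ratio is read after 2.5 h at RT. Data are normalised to 300 pM IL-6 and to 125 nM JAK inhibitor controls.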
# [10] = molecular target: Glucocorticoid receptor (Homo sapiens) (UniProt P04150); assay: GR-EFC Redistribution (AID 451; calls by dose curve; note: potency is the fitted concentration of half-maximal effect); conditions: CHO-K1 GR-EFC translocation, beta-gal luminescence, 2 h
# Glucocorticoid receptor (Homo sapiens), sequence (P04150 whole entry, looked up, the tested form may be a part): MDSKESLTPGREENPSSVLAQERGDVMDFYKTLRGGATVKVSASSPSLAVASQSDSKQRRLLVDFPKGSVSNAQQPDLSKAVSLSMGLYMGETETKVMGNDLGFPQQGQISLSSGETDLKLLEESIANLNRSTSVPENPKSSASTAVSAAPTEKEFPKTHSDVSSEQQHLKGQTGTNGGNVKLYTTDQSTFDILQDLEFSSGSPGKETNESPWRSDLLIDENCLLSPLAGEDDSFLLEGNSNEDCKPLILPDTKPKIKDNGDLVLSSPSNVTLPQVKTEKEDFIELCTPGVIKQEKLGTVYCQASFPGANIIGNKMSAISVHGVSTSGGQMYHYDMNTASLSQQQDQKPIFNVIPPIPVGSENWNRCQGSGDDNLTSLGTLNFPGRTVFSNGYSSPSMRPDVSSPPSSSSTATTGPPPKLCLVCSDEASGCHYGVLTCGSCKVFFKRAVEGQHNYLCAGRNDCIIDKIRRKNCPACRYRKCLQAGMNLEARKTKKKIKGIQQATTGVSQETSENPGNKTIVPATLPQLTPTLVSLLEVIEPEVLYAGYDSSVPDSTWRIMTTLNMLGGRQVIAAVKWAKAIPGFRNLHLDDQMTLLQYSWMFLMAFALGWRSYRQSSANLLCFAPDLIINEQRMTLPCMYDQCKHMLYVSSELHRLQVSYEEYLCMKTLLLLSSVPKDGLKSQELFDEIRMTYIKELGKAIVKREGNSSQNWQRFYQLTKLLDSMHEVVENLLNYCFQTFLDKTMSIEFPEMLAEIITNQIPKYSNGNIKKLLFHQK
# In short: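 Translocation of GR-ED fusion to nuclear EA restores b-gal, read by luminescence after 1 h room-temperature detection. Engineered CHO-K1 biosensor cells, 1,000/well, exposed 2 h at 37 C to titrations up to 46 uM final.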
# [11] = molecular target: Mitogen-activated protein kinase 10 (Mus musculus) (UniProt Q61831); assay: JNK3 AlphaScreen Assay (AID 530; active = well fitted curve in either direction with a large enough effect, not every such curve was filed as active;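 note: kinase came from lysate of stimulated human HepG2 cells; signal reports phosphorylation of biotinylated GST-cJun 1-79 at Ser73 with 10 µM ATP; % is set by controls: 0 for no effect and ±100 for the full control effect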)
# In short: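 Room-temperature AlphaScreen kinase assay; pre-activated HepG2 lysate as JNK3 source, biotin-GST-cJun(1-79) substrate, 10 uM ATP, compound 15 min preincubation.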
# [12] = molecular target: 3',5'-cyclic-AMP phosphodiesterase 4B (Homo sapiens) (UniProt Q07343); assay: qHTS Assay for Inhibitors of PDE-IV (AID 607; active = well fitted activation curve with a large enough effect in the main read-out, with a control signal flat, not every such curve was filed as active; note: % of control where 0% means no effect)
# 3',5'-cyclic-AMP phosphodiesterase 4B (Homo sapiens), sequence (Q07343 whole entry, looked up): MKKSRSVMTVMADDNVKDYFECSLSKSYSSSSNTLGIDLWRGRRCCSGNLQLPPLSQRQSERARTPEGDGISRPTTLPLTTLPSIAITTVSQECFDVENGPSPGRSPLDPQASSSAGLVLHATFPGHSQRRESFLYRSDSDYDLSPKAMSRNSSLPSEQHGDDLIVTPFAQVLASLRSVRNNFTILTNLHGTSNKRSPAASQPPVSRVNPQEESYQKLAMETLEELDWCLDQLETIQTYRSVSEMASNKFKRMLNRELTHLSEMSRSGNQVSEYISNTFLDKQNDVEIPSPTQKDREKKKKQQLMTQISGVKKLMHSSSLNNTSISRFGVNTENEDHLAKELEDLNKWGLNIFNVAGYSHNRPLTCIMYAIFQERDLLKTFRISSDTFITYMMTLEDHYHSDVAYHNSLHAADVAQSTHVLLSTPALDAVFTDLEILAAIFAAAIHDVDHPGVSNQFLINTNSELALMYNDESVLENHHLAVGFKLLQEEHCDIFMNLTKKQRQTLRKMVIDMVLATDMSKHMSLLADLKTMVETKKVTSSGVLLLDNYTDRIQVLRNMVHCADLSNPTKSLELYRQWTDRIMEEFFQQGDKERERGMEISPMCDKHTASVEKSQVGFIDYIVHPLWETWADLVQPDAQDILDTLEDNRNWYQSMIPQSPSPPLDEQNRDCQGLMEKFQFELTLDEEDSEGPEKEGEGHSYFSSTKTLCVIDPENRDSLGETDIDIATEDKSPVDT
# In short: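 HEK293 ACTOne cells with CNG channel (1000/well), endogenous PDE4; membrane potential dye, compounds up to 22.9 uM final. Fluorescence Ex 535/Em 590; RO 20-1724 (100 uM final) as reference.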
# [13] = molecular target: Cytochrome P450 3A4 (Homo sapiens) (UniProt P08684); assay: qHTS Assay for Inhibitors and Substrates of Cytochrome P450 3A4 (AID 884); note: % is set by controls: 0 for no effect and ±100 for the full control effect; nearly all actives have a fitted effect of over 50% in size
# Cytochrome P450 3A4 (Homo sapiens), sequence (P08684 whole entry, looked up): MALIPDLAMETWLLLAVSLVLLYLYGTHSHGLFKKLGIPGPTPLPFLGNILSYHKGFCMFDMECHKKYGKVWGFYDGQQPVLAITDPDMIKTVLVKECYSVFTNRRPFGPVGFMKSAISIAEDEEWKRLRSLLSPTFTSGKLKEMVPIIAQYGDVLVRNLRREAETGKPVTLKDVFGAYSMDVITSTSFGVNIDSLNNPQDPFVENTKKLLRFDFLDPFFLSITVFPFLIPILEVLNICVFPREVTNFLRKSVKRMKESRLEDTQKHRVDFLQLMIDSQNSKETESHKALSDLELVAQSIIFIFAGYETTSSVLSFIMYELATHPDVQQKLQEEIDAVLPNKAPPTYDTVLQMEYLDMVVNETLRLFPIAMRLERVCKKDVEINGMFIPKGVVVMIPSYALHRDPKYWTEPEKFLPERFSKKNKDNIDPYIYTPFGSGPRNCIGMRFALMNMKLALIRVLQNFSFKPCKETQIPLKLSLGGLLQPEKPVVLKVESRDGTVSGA
# In short: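 20 nM human CYP3A4 with 25 uM Luciferin-PPXE (at KM) in 200 mM KPO4, preincubated 10 min with compound; NADPH regeneration started a 60 min RT reaction. Luciferin detected by luminescence, normalized to 57 uM ketoconazole as full inhibition.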
# [14] = molecular target: Cytochrome P450 3A4 (Homo sapiens) (UniProt P08684); assay: qHTS Assay for Activators of Cytochrome P450 3A4 (AID 885); note: potency is the fitted concentration of half-maximal effect; nearly all actives have a fitted effect of over 65% in size
# In short: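 Human CYP3A4 (20 nM) with Luciferin-PPXE at 25 uM (its KM) in 200 mM KPO4; 10 min compound preincubation, then NADPH regeneration and 60 min reaction at RT. Luciferin read by luminescence; normalized to 57 uM ketoconazole full inhibition.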
# [15] = Primary qHTS for small molecule stabilizers of the endoplasmic reticulum resident proteome: Secreted ER Calcium Modulated Protein (SERCaMP) assay (AID 1508630); note: % is set by controls: 0 for no effect and ±100 for the full control effect
# In short: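 GLuc-SERCaMP-expressing SH-SY5Y cells, pretreated 16 h with compound, are challenged with thapsigargin to empty ER calcium stores; after 4 h, coelenterazine is added directly to the medium and luminescence is imaged.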
# [16] = molecular target: Glucocorticoid receptor (Homo sapiens) (UniProt P04150); assay: GR-GFP Redistribution (AID 450;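 active = compounds whose dose series gives a full or clear partial fitted curve of increased nuclear translocation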; note: potency is the fitted concentration of half-maximal effect); conditions: U2OS GR-GFP nuclear translocation, laser cytometry, 2 h
# [17] = molecular target: Dual specificity protein kinase CLK4 (Homo sapiens) (UniProt Q9HAZ1); assay: qHTS Assay for Inhibitors of CDC-like Kinase 4 (Kinase-Glo Assay) (AID 1770); note: % is set by controls: 0 for no effect and ±100 for the full control effect; nearly all actives have a fitted effect of over 65% in size
# Dual specificity protein kinase CLK4 (Homo sapiens), sequence (Q9HAZ1 whole entry, looked up): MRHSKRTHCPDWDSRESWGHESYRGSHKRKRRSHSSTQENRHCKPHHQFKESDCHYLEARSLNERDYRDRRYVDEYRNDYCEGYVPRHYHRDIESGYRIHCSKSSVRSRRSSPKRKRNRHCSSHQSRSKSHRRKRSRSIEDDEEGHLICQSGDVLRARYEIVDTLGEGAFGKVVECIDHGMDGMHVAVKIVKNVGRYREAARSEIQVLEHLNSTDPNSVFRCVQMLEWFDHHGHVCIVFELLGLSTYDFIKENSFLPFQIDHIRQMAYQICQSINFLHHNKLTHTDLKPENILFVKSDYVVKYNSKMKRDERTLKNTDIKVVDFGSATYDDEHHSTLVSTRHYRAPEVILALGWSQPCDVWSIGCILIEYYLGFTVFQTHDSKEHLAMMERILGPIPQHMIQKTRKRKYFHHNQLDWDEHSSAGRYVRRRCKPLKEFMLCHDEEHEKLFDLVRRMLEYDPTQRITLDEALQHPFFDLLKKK
# In short: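 Substrate mix (RS peptide 100 uM, ATP 1 uM) dispensed, compound pinned in, then Clk4 added to 25 nM final. Incubated 4.5 h at RT; Kinase-Glo reagent added, luminescence read after 5 min.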
# [18] = molecular target: Dual specificity protein kinase CLK4 (Homo sapiens) (UniProt Q9HAZ1); assay: qHTS Assay for Inhibitors of CDC-like Kinase 4 (ADP-Glo Assay) (AID 1771); note: % is set by controls: 0 for no effect and ±100 for the full control effect; nearly all actives have a fitted effect of over 70% in size
# In short: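 Clk4 (25 nM) was incubated 1 hr at room temperature with 100 uM RS repeat peptide and 1 uM ATP in buffer with 2 mM MgCl2, 0.5 mM EGTA, 2.5 mM DTT. ADP formed was quantified by ADP-Glo luminescence.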
# [19] = molecular target: Dual specificity protein kinase CLK4 (Homo sapiens) (UniProt Q9HAZ1); assay: qHTS Assay for Inhibitors of CDC-like Kinase 4 (ADP-FP Assay) (AID 1795);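 note: recombinant human CLK4 phosphorylating RS repeat peptide at 1 µM ATP; % is set by controls: 0 for no effect and ±100 for the full control effect; nearly all actives have a fitted effect of over 60% in size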
# In short: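 Clk4 6.25 nM; RS peptide 100 uM; ATP 1 uM; 25 mM Tris pH 7.5, 10 mM MgCl2; 1 h reaction. ADP detected via antibody/orange tracer FP displacement; TG003 positive control.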
# [20] = molecular target: Ubiquitin carboxyl-terminal hydrolase 1 (Homo sapiens) (UniProt O94782); assay: Inhibitors of USP1/UAF1: Pilot qHTS (AID 504865);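 note: rhodamine fluorescence freed from ubiquitin-rhodamine substrate followed over time; top concentration of the series differs between compounds; % is set by controls: 0 for no effect and ±100 for the full control effect; nearly all actives have a fitted effect of over 35% in size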
# Ubiquitin carboxyl-terminal hydrolase 1 (Homo sapiens), sequence (O94782 whole entry, looked up): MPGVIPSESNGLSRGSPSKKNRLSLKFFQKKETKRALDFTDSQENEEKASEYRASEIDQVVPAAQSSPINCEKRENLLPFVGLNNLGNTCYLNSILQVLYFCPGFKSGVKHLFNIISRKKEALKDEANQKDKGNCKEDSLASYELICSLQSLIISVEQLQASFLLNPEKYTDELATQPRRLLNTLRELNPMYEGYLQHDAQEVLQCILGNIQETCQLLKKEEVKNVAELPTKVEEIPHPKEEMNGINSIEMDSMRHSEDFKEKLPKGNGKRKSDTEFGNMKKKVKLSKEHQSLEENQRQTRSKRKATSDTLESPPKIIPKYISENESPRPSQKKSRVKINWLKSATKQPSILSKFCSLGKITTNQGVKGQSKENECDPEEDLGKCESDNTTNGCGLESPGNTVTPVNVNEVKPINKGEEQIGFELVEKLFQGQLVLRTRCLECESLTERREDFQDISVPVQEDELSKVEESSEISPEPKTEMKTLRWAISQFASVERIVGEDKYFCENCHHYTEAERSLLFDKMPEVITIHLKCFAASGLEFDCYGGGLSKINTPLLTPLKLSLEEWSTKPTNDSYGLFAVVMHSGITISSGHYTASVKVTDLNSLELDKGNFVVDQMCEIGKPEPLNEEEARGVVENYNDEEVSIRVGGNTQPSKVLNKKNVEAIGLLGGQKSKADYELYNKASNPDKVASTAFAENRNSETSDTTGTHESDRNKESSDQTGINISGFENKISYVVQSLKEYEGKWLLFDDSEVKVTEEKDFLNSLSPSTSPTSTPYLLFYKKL
# In short: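 In 50mM HEPES pH 7.8 containing 0.5mM EDTA, 1mM TCEP, 0.1 mg/ml BSA and 0.01% Tween-20, 1nM USP1/UAF1 is exposed to compound for 15 min, then Ub-Rho (150nM final) is added and fluorescence is read over time.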
smiles,measurement,setting,value
COc1cc(C(N)=O)ccc1NC(=O)[C@@H]1N[C@@H](CC(C)(C)C)[C@@]2(C(=O)Nc3cc(Cl)ccc32)[C@H]1c1cccc(Cl)c1F,Potency,[1],0.235 µM (active)
same,Potency,[2],0.0934 µM (active)
same,Potency,[3],inactive
same,Z-AUC,[4],-0.18 (inactive)
same,Z-AUC,[4]; measured here: PEO1 parental Z-AUC,-0.499
same,Z-AUC,[4]; measured here: PEO4 Z-AUC,-0.498
O=C(c1cccc(F)c1)N1CCC2(CC1)CCN(c1cccc(-c3ccccc3)c1)CC2,Potency,[5],> 11.4 µM (inactive)
same,"activity change, negative = inhibition",[6],-4.91% (inactive)
same,Potency,[7],20 µM (active)
same,"activity change, negative = inhibition",[8],4.3% (inactive)
same,"activity, negative = inhibition",[9],-10.4% (inactive)
same,Potency,[10],> 46 µM (inactive)
same,outcome,[11],inactive
same,Potency,[12],inactive
same,Potency,[13],inactive
same,Potency,[14],5.01 µM (active)
same,Potency,[15],inactive
O=c1c(-c2cc(F)cc(F)c2)nc2cnc(N3CCOCC3)nc2n1C[C@H]1CCCO1,Potency,[5],> 11.4 µM (inactive)
same,"activity change, negative = inhibition",[6],10.4% (inactive)
same,Potency,[7],2.51 µM (active)
same,"activity change, negative = inhibition",[8],-16% (inactive)
same,"activity, negative = inhibition",[9],0.32% (inactive)
same,Potency,[16],> 9.22 µM (inactive)
same,Potency,[10],> 46 µM (inactive)
same,outcome,[11],inactive
same,Potency,[12],inactive
same,Potency,[17],inactive
same,Potency,[18],inactive
same,Potency,[19],inactive
same,Potency,[20],inactive
same,Potency,[15],inactive
COc1ncc2nc(-c3ccccc3)c(=O)n(-c3ccccc3)c2n1,Potency,[5],> 11.4 µM (inactive)
same,"activity change, negative = inhibition",[6],-21.5% (inactive)
same,Potency,[7],2 µM (active)
same,"activity change, negative = inhibition",[8],3.29% (inactive)
same,"activity, negative = inhibition",[9],-8.81% (inactive)
same,Potency,[16],> 9.22 µM (inactive)
same,Potency,[10],> 46 µM (inactive)
same,outcome,[11],inactive
same,Potency,[17],inactive
same,Potency,[18],inactive
same,Potency,[19],inactive
same,Potency,[20],inactive
same,Potency,[15],inactive
